Measured values taken from PubChem BioAssay (NCATS).
Results filed as inconclusive are left out. Active and inactive are the calls of the source. Unless noted, calls follow the shape of the dose curve; as a rule, active = well fitted curve in the direction sought with a large enough effect; inconclusive = small, poorly fitted or top-dose-only effect, or another doubt; inactive = no such curve, though single readings can be large; an effect the other way counts as inactive or inconclusive.

Assays:
MKL-2 = assay: qHTS assay to identify novel small-molecules to repurpose for Merkel cell carcinoma treatment (AID 1296009); conditions: MCC and control cell lines, CellTiter-Glo viability, 72 h; series mostly up to 46 µM; also: nearly all actives have a fitted effect of over 60% in size; also: potency is read from the fitted curve at half-maximal effect
Procedure, shortened: (§1)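 Luminescence from CellTiter-Glo, read 10 min after addition at room temperature, reported viability following a 72 hr, 37 degree celsius treatment with NPC or MIPE compounds in titration; values normalized to plate controls.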

UISO = assay: as above; conditions: MCC and control cell lines, CellTiter-Glo viability, 72 h; series mostly up to 46 µM
Procedure, shortened: as §1

NIH3T3 = assay: as above; conditions: MCC and control cell lines, CellTiter-Glo viability, 72 h; at 44.8 µM (top of the series) unless noted
Procedure, shortened: as §1

WaGa = assay: as above; conditions: MCC and control cell lines, CellTiter-Glo viability, 72 h; series mostly up to 46 µM
Procedure, shortened: as §1

[1] = qHTS assay to identify inhibitors of the type 1 interferon - major histocompatibility complex class I in skeletal muscle: Counter screen cell viability and HiBit confirmation (AID 1347412); conditions: iHSKM muscle cells + IFN-b, HiBiT or CellTiter-Glo, 24 h; Potency: HiBiT; Viability, at 45.9 µM (top of the series); also: nearly all actives have a fitted effect of over 60% in size; also: potency is read from the fitted curve at half-maximal effect
Procedure, shortened: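 HLA-B*08:01–HiBiT knock-in immortalized human myoblasts (C25cl48) stimulated with 4.0 ng/ml human IFN-beta and dosed with compound in a 12-point 1:3 titration (top final 46 uM). After 24 hrs at 37 C, HiBiT lytic luminescence or CellTiter Glo ATP read out.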

CASKI = assay: Primary qHTS to identify gynecologic anti-cancer compounds using libraries of approved drugs and bioactive compounds (AID 1345084); conditions: Gynecologic cancer cell panel viability, ATPlite luminescence, 48 h; series mostly up to 57.5 µM; also: nearly all actives have a fitted effect of over 55% in size; also: potency is read from the fitted curve at half-maximal effect
Procedure, shortened: (§2)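 Measured: luminescence after ATPlite addition (15 min, RT). Exposure: 48 h, 37 C, 5% CO2.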

Es-2 = assay: as above; conditions: Gynecologic cancer cell panel viability, ATPlite luminescence, 48 h; series mostly up to 57.5 µM
Procedure, shortened: as §2

Hek293T = assay: as above; conditions: Gynecologic cancer cell panel viability, ATPlite luminescence, 48 h, control line for the selectivity index; series mostly up to 57.5 µM
Procedure, shortened: as §2

JEG-3 = assay: as above; conditions: Gynecologic cancer cell panel viability, ATPlite luminescence, 48 h; series mostly up to 57.5 µM
Procedure, shortened: as §2

OV90 = assay: as above; conditions: Gynecologic cancer cell panel viability, ATPlite luminescence, 48 h; series mostly up to 57.5 µM
Procedure, shortened: as §2

PA-1 = assay: as above; conditions: Gynecologic cancer cell panel viability, ATPlite luminescence, 48 h; series mostly up to 57.5 µM
Procedure, shortened: as §2

SKOV3 = assay: as above; conditions: Gynecologic cancer cell panel viability, ATPlite luminescence, 48 h; series mostly up to 57.5 µM
Procedure, shortened: as §2

Tov-21-G = assay: as above; conditions: Gynecologic cancer cell panel viability, ATPlite luminescence, 48 h; series mostly up to 57.5 µM
Procedure, shortened: as §2

Tov112D = assay: as above; conditions: Gynecologic cancer cell panel viability, ATPlite luminescence, 48 h; series mostly up to 57.5 µM
Procedure, shortened: as §2

C33A = assay: as above; conditions: Gynecologic cancer cell panel viability, ATPlite luminescence, 48 h; series mostly up to 57.5 µM
Procedure, shortened: as §2

HeLa = assay: as above; conditions: Gynecologic cancer cell panel viability, ATPlite luminescence, 48 h; series mostly up to 57.5 µM
Procedure, shortened: as §2

[2] = qHTS assay for small molecule activators of the human pregnane X receptor (PXR) signaling pathway (AID 720659; call rule not given here)

Structure (SMILES): CC(=O)SCC(Cc1ccccc1)C(=O)NCC(=O)OCc1ccccc1 (stereo not given)
- Potency (MKL-2): 0.209 µM (active)
- Potency (UISO): 14.8 µM (active)

Structure (SMILES): O=C1NC(=O)[C@@H](c2cn3c4c(cccc24)CCC3)[C@H]1c1c[nH]c2ccccc12
- Potency (MKL-2): 23.5 µM (active)
- Potency (UISO): 1.18 µM (active)

Structure (SMILES): C[C@]12CC[C@@H]3c4ccc(O)cc4CC[C@H]3[C@H]1CC[C@H]2O
- Potency (MKL-2): inactive

Structure (SMILES): COc1cc(C[C@@H](CO)[C@H](CO)Cc2ccc(O)c(OC)c2)ccc1O
- Potency (MKL-2): 16.6 µM (active)
- outcome (NIH3T3): inactive

Structure (SMILES): COc1ccc(S(=O)(=O)Nc2cc(-c3c(O)ccc4ccccc34)c(O)c3ccccc23)cc1
- Potency (MKL-2): 26.4 µM (active)
- outcome (NIH3T3): inactive
- Potency (UISO): 0.166 µM (active)

Structure (SMILES): Cn1cc(CNCC2CCN(c3ncc(C(=O)NO)cn3)CC2)c2ccccc21
- Potency (MKL-2): 0.0332 µM (active)
- Potency (UISO): 0.264 µM (active)
- Potency (WaGa): 0.0296 µM (active)
- Potency [1]: 0.157 µM (active)

Structure (SMILES): CCC(C=C[C@@H]1OC(=O)C=C[C@H]1C)=C[C@H](C)CC=CC(C)=C[C@@H](C)C(=O)[C@@H](C)[C@H](O)[C@@H](C)CC(C)=CC(=O)O
- Potency (MKL-2): 0.0049 µM (active)
- Potency (UISO): 0.022 µM (active)

Structure (SMILES): O=C1CSC(=O)N1C(CCc1ccncc1)COc1ccc(-c2cccc([N+](=O)[O-])c2)cc1 (stereo not given)
- Potency (MKL-2): 18.7 µM (active)
- Potency (UISO): 13.2 µM (active)
- Potency (WaGa): 16.6 µM (active)

Structure (SMILES): CS[C@H]1SC[C@@H]2C(=O)N(C)[C@H](C(C)C)C(=O)OC[C@H](NC(=O)c3cnc4ccccc4n3)C(=O)N[C@H](C)C(=O)N(C)[C@@H]1C(=O)N(C)[C@H](C(C)C)C(=O)OC[C@H](NC(=O)c1cnc3ccccc3n1)C(=O)N[C@H](C)C(=O)N2C
- Potency (UISO): 0.0026 µM (active)
- Potency (WaGa): inactive

Structure (SMILES): NC(=O)N1CCC(CC(=O)N2CCC([C@H]3c4ncc(Br)cc4CCc4cc(Cl)cc(Br)c43)CC2)CC1
- Potency (WaGa): 11.8 µM (active)

Structure (SMILES): CC1=C(C(=O)Nc2cc3cn[nH]c3cc2F)C(c2ccc(Cl)cc2F)N=C(c2ccnc(Cl)c2)N1 (stereo not given)
- Potency (MKL-2): 20.9 µM (active)
- Potency (WaGa): 10.5 µM (active)
- Potency (CASKI): inactive
- Potency (Es-2): inactive
- Potency (Hek293T): inactive
- Potency (JEG-3): inactive
- Potency (OV90): inactive
- Potency (PA-1): inactive
- Potency (SKOV3): inactive
- Potency (Tov-21-G): inactive
- Potency (Tov112D): inactive

Structure (SMILES): Cc1cnn(C)c1C(=O)Nc1cc(Nc2ccc3c(C=Cc4ccccn4)n[nH]c3c2)ccc1F
- Potency (UISO): 16.6 µM (active)

Structure (SMILES): COc1cc(N2CCC(C(N)=O)CC2)ccc1Nc1nc(N)c(Cl)c(Nc2ccccc2S(=O)(=O)C(C)C)n1
- Potency (UISO): 5.9 µM (active)
- Potency (WaGa): 16.6 µM (active)

Structure (SMILES): CC(C)n1cnc2c(NCCc3ccc(O)cc3)nc(-c3csc4ccccc34)nc21
- Potency (WaGa): inactive
- Potency (C33A): inactive
- Potency (CASKI): inactive
- Potency (Es-2): inactive
- Potency (HeLa): inactive
- Potency (Hek293T): inactive
- Potency (JEG-3): inactive
- Potency (OV90): inactive
- Potency (PA-1): inactive
- Potency (Tov-21-G): inactive
- Potency (Tov112D): inactive

Structure (SMILES): CC[C@]12C=CCN3CC[C@@]4(c5cc([C@@]6(C(=O)OC)C[C@H]7C[C@@H](C(C)(F)F)CN(Cc8c6[nH]c6ccccc86)C7)c(OC)cc5N(C)[C@H]4[C@@](O)(C(=O)OC)[C@H]1OC(C)=O)[C@@H]32
- Potency (WaGa): 0.0059 µM (active)

Structure (SMILES): N=c1ccn2c(n1)O[C@H]1[C@@H](O)[C@@H](CO)O[C@H]12
- Potency (UISO): 0.526 µM (active)
- Potency (WaGa): 2.09 µM (active)

Structure (SMILES): Cc1ncc(-c2ccnc(Nc3ccc(S(C)(=O)=O)cc3)n2)n1C(C)C
- Potency (CASKI): 7.08 µM (active)
- Potency (Es-2): 10 µM (active)
- Potency (HeLa): 7.08 µM (active)
- Potency (Hek293T): 5.01 µM (active)
- Potency (JEG-3): inactive
- Potency (PA-1): 5.01 µM (active)
- Potency (Tov-21-G): 10 µM (active)
- Potency (Tov112D): 10 µM (active)

Structure (SMILES): OCCNC1CCCc2c1[nH]c1ccc(-c3ccccc3)cc21 (stereo not given)
- Potency (MKL-2): 26.4 µM (active)
- Potency (Es-2): inactive
- Potency (HeLa): 8.91 µM (active)
- Potency (Hek293T): inactive
- Potency (JEG-3): inactive
- Potency (OV90): inactive
- Potency (PA-1): 20 µM (active)
- Potency (Tov-21-G): inactive
- Potency (Tov112D): inactive
- Potency [1]: inactive

Structure (SMILES): FC(F)c1nc2ccccc2n1-c1nc(N2CCOCC2)nc(N2CCOCC2)n1
- Potency (CASKI): 2.24 µM (active)
- Potency (Es-2): 14.1 µM (active)
- Potency (Hek293T): 2.24 µM (active)
- Potency (PA-1): 2 µM (active)
- Potency (SKOV3): 2.82 µM (active)

Structure (SMILES): C=CC(=O)Nc1cc(NC(=O)c2ccc(C)c(NC(=O)c3ccno3)c2)cc(C(F)(F)F)c1
- Potency (WaGa): 18.7 µM (active)

Structure (SMILES): CC(C=CC1=C(C)CCCC1(C)C)=CC=CC(C)=CC(=O)Nc1ccc(O)cc1
- Potency (MKL-2): 30.3 µM (active)
- outcome [2]: inactive

Structure (SMILES): CC(C)C[C@H](NC(=O)[C@@H](NC(=O)c1cccc(-c2ccccc2)n1)[C@@H](C)O)B(O)O
- Potency (MKL-2): 0.0418 µM (active)
- Potency (WaGa): 0.0833 µM (active)
- Potency (CASKI): 0.112 µM (active)
- Potency (Es-2): 0.251 µM (active)
- Potency (HeLa): 0.631 µM (active)
- Potency (Hek293T): 0.316 µM (active)
- Potency (OV90): 0.316 µM (active)
- Potency (Tov-21-G): 0.112 µM (active)
- Potency [1]: 0.0557 µM (active)
